{"source": "PubChem BioAssay (NCATS)", "note": "Inconclusive results are not listed. Active and inactive are the calls of the source. Calls follow the shape of the dose curve; as a rule, active = well fitted cell-killing curve with a large enough effect; inconclusive = small, poorly fitted or top-dose-only effect; inactive = no such curve, though single readings can be large or run the other way. Potency is read from the fitted curve at half-maximal effect."}
{"test": "Quantitative High-Throughput drug screen in 47 multiple myeloma cell lines against the NCATS MIPE library collection: NCIH929_DSMZ cell viability assay (AID 1918978); also: nearly all actives have a fitted effect of over 35% in size", "conditions": "NCI-H929 myeloma viability, CellTiter-Glo ATP, 48 h; series mostly up to 45.8 µM", "from_the_text": "PI: Beverly A. Mock Ph.D.\nLaboratory of Cancer Biology and Genetics,\nCenter for Cancer Research, National Cancer Institute,\nNational Institute of Health, Bethesda, Maryland\nDrug resistance and disease progression are common in multiple myeloma (MM) patients, underscoring the need for new therapeutic combinations. […] We hypothesized that effective combinations would reduce MYC expression and enhance p16 activity. […] These preclinical data identify potentially useful drug combinations for evaluation in drug-resistant MM and reveal potential mechanisms of combined drug sensitivity.\nDescribed herein is the primary MIPE qHTS used to cherrypick compounds. Validated compounds were then further tested for potential synergistic activiy.\n[1] Peat TJ, Gaikwad SM, Dubois W, Gyabaah-Kessie N, Zhang S, Gorjifard S, Phyo Z, Andres M, Hughitt VK, Simpson RM, Miller MA, Girvin AT, Taylor A, Williams D, D'Antonio N, Zhang Y, Rajagopalan A, Flietner E, Wilson K, Zhang X, Shinn P, Klumpp-Thomas C, McKnight C, Itkin Z, Chen L, Kazandijian D, Zhang J, Michalowski AM, Simmons JK, Keats J, Thomas CJ, Mock BA. Drug combinations identified by high-throughput screening promote cell cycle transition and upregulate Smad pathways in myeloma. Cancer Lett. 2023 Aug 1;568:216284. doi: 10.1016/j.canlet.2023.216284. Epub 2023 Jun 24. PMID: 37356470; PMCID: PMC10408729.\nSEQUENCE No. (e.g., 1, 2, 3, etc.); […] (e.g., Cells, Incubation, Reagent, etc.); VALUE and DESCRIPTION.\n1; Cells; 5 uL; white, solid bottom 1536-well Greiner assay plate.\n2; Compounds; 23 nL; Kalypsis pin tool (Wako USA) equipped with a 1536-well pin head to transfer to the assay plates.\n3; Incubation; 48 hours; 37C incubation.\n4; Reagent;5uL; CellTiter Glo (Promega).\n5; Detector; 425V; Luminescence; Viewlux PerkinElmer.\nNOTES (numbers refer to Sequence numbers above)\n1. The cell-based screening methods employed in this study were like those previously published. Briefly, the corresponding myeloma cell lines were screened in 1,536-well plates with 500 cells, 5-uL per well for inhibition of cell viability (assessed by measuring ATP levels with CellTiterGlo).\n2. NCATS MIPE 4.0 library of approved and investigational drugs were added using the Kalypsis pin tool. Wells treated with DMSO only for 100% viability and media only for 0% viability were used as controls.\n3. The assay plates were covered and incubated for 48 hours in a 37C, 5% CO2 incubator with controlled humidity.\n4. After 48 hours, CellTilter-GloTM luminescent substrate mix (Promega) reagent was added to the assay plate and plates we incubated for 5 min at room temperature.\n5. Signal was measured as median relative luminescence units on a ViewLux (PerkinElmer) multiplate reader.\n[1] Heske CM, Davis MI, Baumgart JT, Wilson K, Gormally MV, Chen L, Zhang X, Ceribelli M, Duveau DY, Guha R, Ferrer M, Arnaldez FI, Ji J, Tran HL, Zhang Y, Mendoza A, Helman LJ, Thomas CJ. Matrix Screen Identifies Synergistic Combination of PARP Inhibitors and Nicotinamide Phosphoribosyltransferase (NAMPT) Inhibitors in Ewing Sarcoma. Clin Cancer Res. 2017 Dec 1;23(23):7301-7311. doi: 10.1158/1078-0432.CCR-17-1121. Epub 2017 Sep 12. PMID: 28899971; PMCID: PMC6636827."}
{"smiles": "COc1cc2nc(-c3ccc(N4CCN(C)CC4)cc3)nc(NCCN3CCOCC3)c2cc1OC", "Potency": "296 nM (active)"}
{"smiles": "Cc1ccccc1C(C(=O)NC1CCCCC1)N(C(=O)Cn1ccnc1C)c1cccc(F)c1", "note": "(stereo not given)", "Potency": "inactive"}
{"smiles": "Nc1ncnc2c1nc(Cl)n2[C@@H]1O[C@H](CO)[C@@H](O)[C@@H]1O", "Potency": "8330 nM (active)"}
{"smiles": "CC(=O)OC1C(C)OC(Oc2c(-c3ccc(O)cc3)oc3cc(O)cc(O)c3c2=O)C(O)C1OC(C)=O", "note": "(stereo not given)", "Potency": "inactive"}
{"smiles": "COc1cc(Nc2ncc(F)c(Nc3ccc4c(n3)NC(=O)C(C)(C)O4)n2)cc(OC)c1OC", "Potency": "1180 nM (active)"}
{"smiles": "CCn1cc(C(=O)O)c(=O)c2ccc(C)nc21", "Potency": "inactive"}
{"smiles": "Clc1ccc(-c2nc3sccn3c2C=NOCc2ccc(Cl)c(Cl)c2)cc1", "Potency": "inactive"}
{"smiles": "NS(=O)(=O)c1cccc2c1C(=O)c1cccc(O)c1C2=O", "Potency": "264 nM (active)"}
{"smiles": "Cn1c(N2CCCCS2(=O)=O)nc(C(=O)NCc2ccc(F)cc2)c(O)c1=O", "Potency": "inactive"}
{"smiles": "CC(C)(C)C(=O)Oc1ccc2c(c1)nc(NC(=O)c1cccc([N+](=O)[O-])c1)n2CCCO", "Potency": "inactive"}
{"smiles": "Cc1ccc(Nc2cc(-c3cccc(N4C(=O)c5ccccc5C4=O)c3)ncn2)cc1NS(C)(=O)=O", "Potency": "3320 nM (active)"}
{"smiles": "CC(C)(C)Cn1c(N)nc2ccc(-c3[nH]c(C(C)(C)C)nc3-c3ccc(F)cc3)nc21", "Potency": "26400 nM (active)"}
{"smiles": "O=C(CCCCCCC(=O)Nc1ccccc1)NO", "Potency": "2640 nM (active)"}
{"smiles": "CN1C[C@H]2c3ccccc3Oc3ccc(Cl)cc3[C@@H]2C1", "Potency": "inactive"}
{"smiles": "O=c1cc(CN2CCOCC2)occ1OCCCCCSc1ccnc2cc(C(F)(F)F)ccc12", "Potency": "3720 nM (active)"}
{"smiles": "CO[C@H]1C[C@@H]2CC[C@@H](C)[C@@](O)(O2)C(=O)C(=O)N2CCCC[C@@H]2C(=O)O[C@H]([C@H](C)C[C@@H]2CC[C@H](OC(=O)C(C)(CO)CO)[C@H](OC)C2)CC(=O)[C@H](C)C=C(C)[C@@H](O)[C@@H](OC)C(=O)[C@H](C)C[C@H](C)C=CC=CC=C1C", "Potency": "18700 nM (active)"}
{"smiles": "CNC(=O)c1ccc2cc(C3(O)CCn4cncc43)ccc2c1", "note": "(stereo not given)", "Potency": "inactive"}
{"smiles": "O=c1c(-c2ccc(O)cc2)coc2cc(OC3O[C@H](CO)[C@H](O)[C@H](O)[C@H]3O)cc(O)c12", "note": "(stereo not given in full)", "Potency": "2090 nM (active)"}
{"smiles": "O=C1C(Cl)=C(NCCN2CCOCC2)C(=O)c2ncccc21", "Potency": "7430 nM (active)"}
{"smiles": "CC(C)=CC[C@@H](O)C1=CC(=O)c2c(O)ccc(O)c2C1=O", "Potency": "264 nM (active)"}
{"smiles": "CC(=Cc1ccccc1)C=C1SC(=S)N(CC(=O)O)C1=O", "Potency": "inactive"}
{"smiles": "COc1ccc(-c2cc(=O)c3c(O)cc(O)cc3o2)cc1O", "Potency": "2640 nM (active)"}
{"smiles": "CC1(C)CCC[C@@]2(C)[C@@H]1CC[C@@]1(C)OC(=O)C[C@H]21", "Potency": "inactive"}
{"smiles": "Cc1nnc(C(C)C)n1C1C[C@H]2CC[C@@H](C1)N2CC[C@H](NC(=O)C1CCC(F)(F)CC1)c1ccccc1", "note": "(stereo not given in full)", "Potency": "9350 nM (active)"}
{"smiles": "C=C1C(=O)[C@@]23C(CC[C@@H]1[C@H]2O)[C@@]12CO[C@]3(O)[C@@H](O)[C@@H]1C(C)(C)CC[C@@H]2O", "note": "(stereo not given in full)", "Potency": "1320 nM (active)"}
{"smiles": "Nc1ncnc2c1ncn2[C@@H]1O[C@H](CO)C[C@@H]1O", "Potency": "inactive"}
{"smiles": "c1ccc2c(Cc3c[nH]c4ccccc34)c[nH]c2c1", "Potency": "1050 nM (active)"}
{"smiles": "C[N+]1(C)[C@@H]2CC(OC(=O)[C@H](CO)c3ccccc3)C[C@H]1[C@H]1O[C@@H]12", "note": "(stereo not given in full)", "Potency": "inactive"}
{"smiles": "CCc1ccc(C=C2SC(=S)NC2=O)cc1", "Potency": "inactive"}
{"smiles": "C[C@]12CC[C@@H]3c4ccc(O)cc4C[C@@H](CCCCCCCCCS(=O)CCCC(F)(F)C(F)(F)F)[C@H]3[C@H]1CC[C@H]2O", "note": "(stereo not given in full)", "Potency": "18.7 nM (active)"}
{"smiles": "O=C(O)c1ccccc1C(=O)Nc1ccc(-c2ccccc2)cc1", "Potency": "inactive"}
{"smiles": "COc1ccc(Cc2nccc3cc(OC)c(OC)cc23)cc1OC", "Potency": "inactive"}
{"smiles": "COc1ccc(C2Sc3ccccc3N(CCN(C)C)C(=O)C2OC(C)=O)cc1", "note": "(stereo not given)", "Potency": "inactive"}
{"smiles": "CCC(CC)[C@H](NC(C)=O)[C@@H]1[C@H](O)[C@@H](C(=O)O)C[C@@H]1N=C(N)N", "Potency": "inactive"}
{"smiles": "COc1ccc(-c2coc3cc(O)ccc3c2=O)cc1", "Potency": "inactive"}
{"smiles": "CN1CCN(CCOc2cc(OC3CCOCC3)c3c(Nc4c(Cl)ccc5c4OCO5)ncnc3c2)CC1", "Potency": "18700 nM (active)"}
{"smiles": "COC[C@@H](c1ccc(C(F)(F)F)cc1)N1CCN(C2(C)CCN(C(=O)c3c(C)ncnc3C)CC2)C[C@H]1C", "Potency": "9350 nM (active)"}
{"smiles": "CO[C@H]1C=CC=C(C)C(=O)NC2=CC(=O)C(NCCN(C)C)=C(C[C@@H](C)C[C@H](OC)[C@@H](O)[C@@H](C)C=C(C)[C@@H]1OC(N)=O)C2=O", "Potency": "59 nM (active)"}
{"smiles": "C[C@H]1[C@H](NC(=O)C(=NOC(C)(C)C(=O)O)c2csc(N)n2)C(=O)N1S(=O)(=O)O", "Potency": "inactive"}
{"smiles": "CC(C)(C(=O)NCC(F)(F)C(F)(F)F)C(=O)N[C@@H]1C(=O)Nc2ccccc2-c2ccccc21", "Potency": "16600 nM (active)"}
